Measured values: PubChem BioAssay
Activity calls are given as the source filed them.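 How the source made its calls, unless noted: active means fluorescence slope higher than the sample average by over 3 SD (cut at about -0.22 in these data, passing the limit was not always enough); inactive means the rest.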

Experiments:
[1] = inhibitors of E-selectin induction by TNFa, primary screen, imaging, HUVEC, immunofluorescence, MLSMR starter and 10KST1 sets (AID 487;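 active means visually confirmed hit in the image check and inhibition above 20%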;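 on inhibition: signal is fraction of cell area covered by stained E-selectin grains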;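 on nuclei count: 100% = median nuclei count of all wells on the same plate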); conditions: HUVEC TNFalpha-induced E-selectin immunofluorescence imaging, at 2 µM; inhibition: stronger effect = higher value; nuclei count: measured here: cell number, toxicity
[2] = DUSP6 inhibitors restoring Erk phosphorylation by chemical complementation, primary imaging in DUSP6-transfected HeLa (AID 609;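 active means compounds giving at least 50% inhibition in the cell-based MKP-3 phosphatase rescue imaging test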;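 on inhibition: phospho-Erk level distribution per well compared with pooled transfected vehicle control wells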); conditions: HeLa MKP-3 transfected, phospho-Erk imaging KS statistic, at 10 µM, cells stimulated with TPA for 15 min
[3] = molecular target: Dual specificity protein phosphatase 6 (Homo sapiens) (UniProt Q16828); assay: as above; conditions: HeLa MKP-3 transfected, phospho-Erk imaging KS statistic; at 10 µM; stronger effect = higher value; cells stimulated with TPA for 15 min
[4] = molecular target: Voltage-gated potassium channel subunit beta-2 (Rattus norvegicus) (UniProt P62483); assay: KvBeta enzyme negative modulators, primary screen, biochemical, NADPH fluorescence (AID 622); conditions: recombinant KvBeta, 4-cyanobenzaldehyde reduction, at 10 µM, stronger effect = higher value;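 further: slope of raw intensity against log time taken from 70 to 1610 s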
[5] = molecular target: Voltage-gated potassium channel subunit beta-2 (Rattus norvegicus) (UniProt P62483); assay: KvBeta positive modulators, primary screen, biochemical, NADPH fluorescence (AID 623;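 active means NADPH fluorescence slope more negative than the mean of all samples by about 3 SD, 99.7% confidence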;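 further: fluorescence intensity change per second fitted from 20 to 320 s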); conditions: Recombinant KvBeta, NADPH fluorescence decrease slope, 10 min; at 10 µM; stronger effect = lower value
[6] = molecular target: Muscarinic acetylcholine receptor M4 (Homo sapiens) (UniProt P08173); assay: compounds altering M4/GIRK thallium flux, either direction, primary screen, M4 allosteric agonist project, cell-based, HEK293 M4/GIRK, BTC-AM (AID 625;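 active means fluorescence slope after compound addition differing from the mean of all tested samples at 99.7% confidence, mostly higher but some lower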;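 further: thallium influx through GIRK channels coupled to M4 in HEK293 cells with BTC-AM dye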); conditions: at 10 µM, actives lie on both sides
[7] = inhibitors of larval lipid processing in zebrafish, primary screen, whole organism, PED6 fluorescence, gall bladder and intestine (AID 686;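 active means a full or partial loss of lipid-probe fluorescence in the fish gall bladder, intestine or both, judged by eye; inactive means no fluorescence loss, or compound toxic to the fish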;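 further: larvae 5 to 7 days old with five fish per well; signal comes from phospholipase A2 cleavage of quenched PED6 carried via bile; overnight exposure to compound and PED6 before scoring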); conditions: Zebrafish larvae PED6 lipid processing, fluorescence scoring; screened at 20 µM (by protocol)
[8] = inhibitors of Chlamydomonas gravitaxis, primary screen, whole organism, Chlamydomonas reinhardtii, WT vs cilia-less mutant, absorbance, 96-well (AID 463189;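 active means inhibition at or above 50% relative to wild type and mutant plate controls; inactive means inhibition below 50%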;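 further: 0% = wild type cc124 cells in DMSO and 100% = ciliumless bld1 mutant cells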); conditions: OD600 absorbance, 2 days, at 10 µM, stronger effect = higher value
[9] = inhibitors of Sendai virus-induced IRF3 signaling, primary screen, TLR/RLR signaling modifier project, cell-based, Sendai virus stimulus, luciferase, 10K MLSCN set (AID 602276;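 active means inhibition at or above 50% at 10 µM; inactive means inhibition below 50%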;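 further: firefly luciferase from ISG56 promoter only with Renilla not read in this screen; 0% = Sendai virus plus DMSO and 100% = medium plus DMSO without virus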); conditions: HEK293 RL24 IRF3 luciferase reporter, at 10 µM, stronger effect = higher value
[10] = inhibitors of poly I:C-induced TLR3 signaling, primary screen, cell-based, poly I:C stimulus, luciferase, 10K MLSCN set (AID 602277;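 active means inhibition of the reporter signal at or above 50%; inactive means inhibition below 50%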); conditions: HEK293-TLR3 RL24 IRF3 luciferase reporter, at 10 µM, stronger effect = higher value
[11] = molecular target: Alpha-2C adrenergic receptor (Homo sapiens) (UniProt P18825); assay: modulators of alpha2C/GIRK thallium flux, primary screen, cell-based, HEK293 alpha2C/GIRK1/2 (AID 624;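 active means fluorescence slope after compound addition differing from the mean of all screened samples at 99.7% confidence, in either direction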;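 further: slope of fluorescence ratio to pre-addition baseline per second over 15 to 24 s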); conditions: thallium flux BTC fluorescence, at 10 µM, actives lie on both sides
[12] = inhibitors of mutant huntingtin aggregation, primary screen, imaging, exon1htt(103Q)mCFP cells, high-content imaging (AID 483;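 active means visual image review flags a hit and inhibition of aggregation exceeds 20%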;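 further: compound exposure lasted 3 days before fixation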;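 on nuclei count: percent of the per-plate median nuclei count of sample wells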); conditions: exon1htt(103Q)mCFP cell line, aggregate imaging, at 2 µM; inhibition of aggregation: stronger effect = higher value; nuclei count: measured here: cell count, toxicity
[13] = measured here: cell density z-score
[14] = measured here: nuclear c-Myc green intensity z-score
[15] = measured here: nuclear pErk red intensity z-score, stronger effect = higher value

Chain of Voltage-gated potassium channel subunit beta-2 (Rattus norvegicus) (P62483 whole entry, looked up): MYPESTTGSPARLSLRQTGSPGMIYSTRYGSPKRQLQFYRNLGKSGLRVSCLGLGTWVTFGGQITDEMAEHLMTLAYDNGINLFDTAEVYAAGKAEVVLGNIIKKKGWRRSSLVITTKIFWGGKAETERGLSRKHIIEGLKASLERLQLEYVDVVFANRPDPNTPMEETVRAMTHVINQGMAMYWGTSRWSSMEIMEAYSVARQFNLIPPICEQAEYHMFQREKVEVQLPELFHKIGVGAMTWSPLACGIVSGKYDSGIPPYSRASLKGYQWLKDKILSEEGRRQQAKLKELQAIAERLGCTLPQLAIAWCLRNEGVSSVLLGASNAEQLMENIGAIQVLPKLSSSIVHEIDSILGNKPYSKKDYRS
Chain of Muscarinic acetylcholine receptor M4 (Homo sapiens) (P08173 whole entry, looked up): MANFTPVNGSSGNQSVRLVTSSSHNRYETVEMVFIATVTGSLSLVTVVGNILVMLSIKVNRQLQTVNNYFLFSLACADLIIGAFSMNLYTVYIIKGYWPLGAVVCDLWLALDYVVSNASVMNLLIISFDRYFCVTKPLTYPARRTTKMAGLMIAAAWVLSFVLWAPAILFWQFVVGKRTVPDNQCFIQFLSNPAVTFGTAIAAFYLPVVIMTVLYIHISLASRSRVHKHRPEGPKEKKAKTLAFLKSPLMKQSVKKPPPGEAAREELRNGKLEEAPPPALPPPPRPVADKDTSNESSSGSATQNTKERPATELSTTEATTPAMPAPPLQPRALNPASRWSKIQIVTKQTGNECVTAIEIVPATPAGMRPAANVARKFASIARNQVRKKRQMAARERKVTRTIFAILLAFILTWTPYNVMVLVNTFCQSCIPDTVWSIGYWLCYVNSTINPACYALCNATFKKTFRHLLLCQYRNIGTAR
Chain of Alpha-2C adrenergic receptor (Homo sapiens) (P18825 whole entry, looked up): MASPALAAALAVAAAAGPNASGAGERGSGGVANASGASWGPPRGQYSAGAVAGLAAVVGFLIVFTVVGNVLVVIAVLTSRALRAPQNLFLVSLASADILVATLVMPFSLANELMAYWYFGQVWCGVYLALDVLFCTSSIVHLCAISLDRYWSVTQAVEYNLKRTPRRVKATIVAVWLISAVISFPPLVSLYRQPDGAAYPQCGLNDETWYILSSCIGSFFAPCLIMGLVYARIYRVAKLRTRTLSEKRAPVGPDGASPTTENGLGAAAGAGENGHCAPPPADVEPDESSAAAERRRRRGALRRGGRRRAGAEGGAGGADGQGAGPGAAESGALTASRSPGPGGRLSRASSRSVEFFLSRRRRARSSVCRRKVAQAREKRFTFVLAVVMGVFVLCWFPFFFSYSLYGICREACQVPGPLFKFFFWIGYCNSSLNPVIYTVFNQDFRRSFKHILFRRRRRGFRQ
Chain of Dual specificity protein phosphatase 6 (Homo sapiens) (Q16828 whole entry, looked up): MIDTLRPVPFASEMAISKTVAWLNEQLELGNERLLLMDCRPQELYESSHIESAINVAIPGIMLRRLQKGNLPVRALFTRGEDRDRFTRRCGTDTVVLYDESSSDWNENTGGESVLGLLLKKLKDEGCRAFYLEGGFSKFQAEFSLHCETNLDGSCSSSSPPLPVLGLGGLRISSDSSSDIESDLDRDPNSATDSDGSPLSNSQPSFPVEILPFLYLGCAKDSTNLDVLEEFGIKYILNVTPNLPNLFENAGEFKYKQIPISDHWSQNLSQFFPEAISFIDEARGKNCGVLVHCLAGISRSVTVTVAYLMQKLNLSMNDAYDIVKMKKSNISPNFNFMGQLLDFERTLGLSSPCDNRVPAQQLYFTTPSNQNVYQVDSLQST

Row | SMILES | inhibition [1] | nuclei count [1] [%] | z-score [2, 13] | z-score [2, 14] | z-score [2, 15] | inhibition [3] | fluorescence slope [4] | NADPH fluorescence slope [5] | fluorescence slope [6] | outcome [7] | inhibition [8] | inhibition [9] | inhibition [10] | slope [11] | inhibition of aggregation [12] | nuclei count [12] [%]
1 | CCOC(=O)c1ccc(NCC(O)COc2ccccc2)cc1 (stereo unspecified) | -60.3% (inactive) | 138 | 1.4 | -0.621 | -0.757 | 3.66% (inactive) | -0.343 (inactive) | -1.2e-05 (inactive) | 0.00673 (inactive) | inactive | 3.53% (inactive) | – | – | – | – | –
2 | CC(C)(C#N)C(C)(C)c1nn[nH]n1 | -15.5% (inactive) | 72.6 | 1.29 | -0.296 | -0.013 | 13.2% (inactive) | -0.468 (inactive) | -2.9e-05 (inactive) | 0.00499 (inactive) | inactive | 20% (inactive) | – | – | – | – | –
3 | CC(=O)Oc1oc(-c2ccccc2)nc1/C=N/c1ccccn1 | -20.4% (inactive) | 147 | -0.443 | 1.34 | 0.905 | 7.48% (inactive) | -0.383 (inactive) | -5.8e-05 (inactive) | 0.00577 (inactive) | inactive | -3.91% (inactive) | – | – | – | – | –
4 | Cc1cc(N/C=C/C(=O)c2cccc3ccccc23)no1 | -51% (inactive) | 95.6 | -0.324 | 0.59 | -0.55 | 13.2% (inactive) | -0.396 (inactive) | -2.3e-06 (inactive) | 0.00616 (inactive) | inactive | -11.1% (inactive) | – | – | – | – | –
5 | Cc1cccc(-n2ccnc2SCC(=O)Nc2cc(C)on2)c1 | – | – | – | – | – | – | -0.513 (inactive) | 3.9e-06 (inactive) | 0.00505 (inactive) | – | – | -19% (inactive) | -43.2% (inactive) | – | – | –
6 | CCCN1Cc2cccc(C(=O)NCc3cccs3)c2C1=O | – | – | – | – | – | – | -0.393 (inactive) | -4e-05 (inactive) | – | inactive | – | 3.53% (inactive) | 2.96% (inactive) | 0.00508 (inactive) | – | –
7 | CCOC(=O)CNC(=O)C(Cc1ccccc1)NS(=O)(=O)c1ccc2c(c1)CCC(=O)N2 (stereo unspecified) | – | – | – | – | – | – | -0.438 (inactive) | -0.000333 (inactive) | 0.00524 (inactive) | – | – | 0.424% (inactive) | 15.6% (inactive) | – | – | –
8 | O=C(CN(Cc1ccco1)C(=O)CNS(=O)(=O)c1ccc(Cl)cc1)NCc1ccc(F)cc1 | -185% (inactive) | 159 | – | – | – | – | -0.567 (inactive) | -6.4e-06 (inactive) | 0.00551 (inactive) | – | – | 22.1% (inactive) | 27.5% (inactive) | – | -10.4% (inactive) | 97.5
9 | Cn1c(=O)oc2cc(S(=O)(=O)NCCC(=O)N3CCc4ccccc4C3)ccc21 | – | – | – | – | – | – | -0.514 (inactive) | -9.1e-05 (inactive) | – | – | – | 13.9% (inactive) | 18.7% (inactive) | 0.00621 (inactive) | – | –
10 | Cc1ccc2oc(=O)c3cnn(CC(=O)N4CCCc5ccccc54)c3c2c1 | – | – | – | – | – | – | -0.49 (inactive) | 1.1e-05 (inactive) | – | – | – | 29.3% (inactive) | 19.2% (inactive) | 0.00798 (inactive) | – | –
11 | COc1ccc[nH]c1=O | -53.5% (inactive) | 156 | -0.586 | 0.536 | -1.08 | 11.3% (inactive) | -0.41 (inactive) | -4.9e-05 (inactive) | 0.00623 (inactive) | inactive | 14.4% (inactive) | – | – | – | – | –
12 | O=C(NCCC1=CCCCC1)C1CCN(S(=O)(=O)c2cccc3cccnc23)CC1 | – | – | – | – | – | – | -0.494 (inactive) | 2.4e-05 (inactive) | – | – | – | -7.21% (inactive) | -9.62% (inactive) | 0.00594 (inactive) | – | –
13 | CCOC(=O)C1CCCN(C(=O)c2cc3c(-c4cccc(OC)c4)nn(C)c3s2)C1 (stereo unspecified) | – | – | – | – | – | – | -0.355 (inactive) | -3.7e-05 (inactive) | – | inactive | – | -33.2% (inactive) | 39.4% (inactive) | 0.00666 (inactive) | – | –
14 | CN1[C@@H]2CC(OC(=O)[C@H](CO)c3ccccc3)C[C@H]1[C@@H]1O[C@@H]12 (stereo partly specified) | -56.4% (inactive) | 129 | 0.18 | -0.245 | -0.715 | 15.3% (inactive) | -0.461 (inactive) | -3e-05 (inactive) | – | – | – | 2.34% (inactive) | 25.9% (inactive) | 0.00551 (inactive) | – | –
15 | C1CCC2=NCCCN2CC1 | -40.2% (inactive) | 99.2 | – | – | – | – | -0.37 (inactive) | 4.2e-05 (inactive) | – | – | – | 10.9% (inactive) | 20.9% (inactive) | 0.00592 (inactive) | 7.9% (inactive) | 102
16 | CCCCCOc1ccc(Cl)cc1CN1CCOCC1 | -77.3% (inactive) | 110 | -0.264 | 0.0743 | -0.781 | 11.3% (inactive) | -0.434 (inactive) | -2.1e-05 (inactive) | 0.00599 (inactive) | inactive | 126% (active) | – | – | – | – | –
17 | COc1ccc(OC)c(C2=NOC(C(=O)Nc3c(C)n(C)n(-c4ccccc4)c3=O)C2)c1 (stereo unspecified) | – | – | – | – | – | – | -0.546 (inactive) | -2.8e-05 (inactive) | – | – | – | -3.88% (inactive) | 17.6% (inactive) | 0.0073 (inactive) | – | –
18 | CC(C)CCNC(=O)NC(=O)CSc1nnc(COc2ccccc2Cl)o1 | -53.1% (inactive) | 126 | – | – | – | – | -0.513 (inactive) | -7.7e-06 (inactive) | 0.00525 (inactive) | – | – | 9.99% (inactive) | 21% (inactive) | – | 13.9% (inactive) | 98.5
19 | COc1ccc(CCN(C)CCCC(C#N)(c2ccc(OC)c(OC)c2)C(C)C)cc1OC (stereo unspecified) | -110% (inactive) | 114 | -0.13 | -0.251 | -0.441 | 12.4% (inactive) | -0.461 (inactive) | -2.2e-05 (inactive) | – | – | – | 2.16% (inactive) | 27% (inactive) | – | – | –
